Results filed as inconclusive are left out. The source made the active and inactive calls. Calls come from the whole dose curve; as a rule, active = well fitted curve in the direction sought with a large enough effect; inconclusive = small, poorly fitted or top-dose-only effect, or another doubt; inactive = no such curve, though single readings can be large; an effect the other way counts as inactive or inconclusive.
Assays:
[1] = qHTS of pediatric cancer cell lines to identify multiple opportunities for drug repurposing: Primary screen for control Hh wild type fibroblast cells (AID 1347106); note: nearly all actives have a fitted effect of over 55% in size; note: potency is the fitted concentration of half-maximal effect;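 for activity change, negative = cytotoxic: a drop in luminescence marks cytotoxicity and a rise apparent proliferation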
Method in brief: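 Viability after 48 h compound treatment at 37C, 500-1,000 cells/well, read as ATP luminescence with CellTiter-Glo. Primary screens used 11-point (MIPE, 0.78 nM-46 µM) or 8-point (NPC, 0.59 nM-46 µM) final concentrations; follow-up screens used 11-point dilutions.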

[2] = qHTS of pediatric cancer cell lines to identify multiple opportunities for drug repurposing: Primary screen for Rh30 cells (AID 1347107); note: nearly all actives have a fitted effect of over 75% in size; note: potency is the fitted concentration of half-maximal effect
Method in brief: (§1)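 Cells (500-1,000/well) rested 5 h, then received compounds for 48 h; metabolically active cells were measured by CellTiter-Glo luminescence. Final concentrations spanned up to 46 µM (MIPE, 11-point) or 0.59 nM-46 µM (NPC, 8-point) in primary screens, 11-point in follow-ups.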

[3] = qHTS of pediatric cancer cell lines to identify multiple opportunities for drug repurposing: Primary screen for Rh41 cells (AID 1347108); note: nearly all actives have a fitted effect of over 70% in size; note: potency is the fitted concentration of half-maximal effect;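 for activity change, negative = cytotoxic: luminescence drop marks cytotoxic hits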
Method in brief: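 Plated cells (500-1,000 per well, growth media) were allowed to settle for 5 hours, treated with compound dilutions for 48 hours, then lysed with CellTiter-Glo for 15 min at room temperature before luminescence reading.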

[4] = qHTS of pediatric cancer cell lines to identify multiple opportunities for drug repurposing: Confirmatory screen for BT-12 cells (AID 1347112); note: nearly all actives have a fitted effect of over 55% in size; note: potency is the fitted concentration of half-maximal effect
Method in brief: as §1

[5] = qHTS of pediatric cancer cell lines to identify multiple opportunities for drug repurposing: Confirmatory screen for DAOY cells (AID 1347114); note: nearly all actives have a fitted effect of over 65% in size; note: potency is the fitted concentration of half-maximal effect
Method in brief: (§2)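 Viability measured as metabolically active cells via CellTiter-Glo luminescence following 48 hours of compound exposure, 11-point dilutions in confirmatory testing. 500-1,000 cells/well plated 5 hours before dosing; controls were DMSO and 2.3 µM bortezomib.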

[6] = qHTS of pediatric cancer cell lines to identify multiple opportunities for drug repurposing: Confirmatory screen for SJ-GBM2 cells (AID 1347116); note: nearly all actives have a fitted effect of over 60% in size; note: potency is the fitted concentration of half-maximal effect
Method in brief: as §2

[7] = qHTS of pediatric cancer cell lines to identify multiple opportunities for drug repurposing: Confirmatory screen for BT-37 cells (AID 1347117); details: BT-37 pediatric cancer cells, viability; activity change, negative = cytotoxic: at 45.9 µM (top of the series); note: nearly all actives have a fitted effect of over 55% in size; note: potency is the fitted concentration of half-maximal effect
Method in brief: as §1

[8] = qHTS of pediatric cancer cell lines to identify multiple opportunities for drug repurposing: Confirmatory screen for TC32 cells (AID 1347118);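 note: cells exposed to compound for 48 h before the read; nearly all actives have a fitted effect of over 65% in size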; note: potency is the fitted concentration of half-maximal effect
Method in brief: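 Luminescent CellTiter-Glo read-out of metabolically active TC32 cells after 48 h compound exposure. Primary: MIPE 11-point, 0.78 nM–46 µM; NPC 8-point, 0.59 nM–46 µM. Confirmatory: 11-point dilutions.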

[9] = qHTS of pediatric cancer cell lines to identify multiple opportunities for drug repurposing: Confirmatory screen for MG 63 (6-TG R) cells (AID 1347119); note: nearly all actives have a fitted effect of over 55% in size; note: potency is the fitted concentration of half-maximal effect
Method in brief: as §1

[10] = qHTS of pediatric cancer cell lines to identify multiple opportunities for drug repurposing: Confirmatory screen for control Hh wild type fibroblast cells (AID 1347121); note: nearly all actives have a fitted effect of over 70% in size
Method in brief: as §1

[11] = qHTS of pediatric cancer cell lines to identify multiple opportunities for drug repurposing: Confirmatory screen for U-2 OS cells (AID 1347122); note: nearly all actives have a fitted effect of over 65% in size; note: potency is the fitted concentration of half-maximal effect
Method in brief: as §1

[12] = qHTS of pediatric cancer cell lines to identify multiple opportunities for drug repurposing: Confirmatory screen for Rh41 cells (AID 1347123); note: nearly all actives have a fitted effect of over 60% in size; note: potency is the fitted concentration of half-maximal effect
Method in brief: as §1

[13] = qHTS of pediatric cancer cell lines to identify multiple opportunities for drug repurposing: Confirmatory screen for RD cells (AID 1347124);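 note: cells exposed to compound for 48 h before viability readout; nearly all actives have a fitted effect of over 65% in size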; note: potency is the fitted concentration of half-maximal effect
Method in brief: as §1

[14] = qHTS of pediatric cancer cell lines to identify multiple opportunities for drug repurposing: Confirmatory screen for NB1643 cells (AID 1347109); note: nearly all actives have a fitted effect of over 45% in size; note: potency is the fitted concentration of half-maximal effect
Method in brief: as §1

[15] = qHTS of pediatric cancer cell lines to identify multiple opportunities for drug repurposing: Confirmatory screen for SK-N-MC cells (AID 1347111);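 note: cells exposed to compound for 48 h before the readout; nearly all actives have a fitted effect of over 70% in size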; note: potency is the fitted concentration of half-maximal effect
Method in brief: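 Seed 500-1,000 cells/well; rest 5 h at 37 degrees C. Pin-transfer compounds, 11-point titration. Incubate 48 h. Add CellTiter-Glo, 15 min RT, read luminescence.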

[16] = qHTS of pediatric cancer cell lines to identify multiple opportunities for drug repurposing: Confirmatory screen for LAN-5 cells (AID 1347113); note: nearly all actives have a fitted effect of over 65% in size; note: potency is the fitted concentration of half-maximal effect
Method in brief: as §1

[17] = qHTS of pediatric cancer cell lines to identify multiple opportunities for drug repurposing: Confirmatory screen for Rh18 cells (AID 1347125); note: nearly all actives have a fitted effect of over 55% in size; note: potency is the fitted concentration of half-maximal effect
Method in brief: as §1

[18] = qHTS of pediatric cancer cell lines to identify multiple opportunities for drug repurposing: Confirmatory screen for A673 cells (AID 1347110)
Method in brief: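 Viability was read as ATP luminescence (CellTiter-Glo) after 48 h of compound exposure at 37 C in A673 cells seeded at 500-1,000/well. Titrations reached 46 uM final, with 11 points in the confirmatory screen. Concentration-response curves were fitted directly.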

[19] = qHTS of pediatric cancer cell lines to identify multiple opportunities for drug repurposing: Confirmatory screen for NB-EBc1 cells (AID 1347115);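 note: potency is the fitted concentration of half-maximal effect; cells exposed to compound for 48 h before the viability read; nearly all actives have a fitted effect of over 45% in size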
Method in brief: as §1

Measured: Potency

C[C@H](NC(=O)C(C#N)=Cc1cccc(Br)n1)c1ccccc1
active: [2] 23.5 µM | [3] 23.5 µM
inactive: [1]

Cc1cnc(NC(=O)Nc2cc(Br)c(C)cc2OC[C@@H]2CNCCO2)cn1
inactive: [1] | [2] | [3]

Cc1ncc(-c2ccnc(Nc3ccc(S(C)(=O)=O)cc3)n2)n1C(C)C
active: [3] 5.9 µM | [4] 3.29 µM | [5] 13.1 µM | [6] 2.61 µM | [7] 3.29 µM | [8] 4.65 µM | [11] 3.29 µM | [12] 2.93 µM | [13] 5.22 µM
inactive: [1] | [2] | [9] | [10]

CC(C)Oc1ccc(C(=O)N[C@H](CNC(=O)CN(C)C)Cc2ccc(-c3cn4cccc([C@H](C)O)c4n3)cc2)cc1Cl
inactive: [1]
active: [3] 1.18 µM

CN(C)c1ccc2cc(C(=O)N[C@@H](CCCN=C(N)CCl)C(=O)NCc3ccccc3)ccc2c1
active: [2] 4.69 µM | [3] 14.8 µM
inactive: [1]

CCc1c(O)cc(O)c(C(=O)c2ccc(OCCN3CCOCC3)c(OC)c2)c1CC(=O)N(CCOC)CCOC
active: [3] 1.18 µM

Cc1[nH]c(C=C2C(=O)Nc3ccccc32)c(C)c1CCC(=O)O
inactive: [1] | [14] | [15] | [4] | [16] | [5] | [7] | [8] | [9] | [11] | [12] | [13] | [17]

COc1cc([C@@H]2c3cc4c(cc3[C@@H](O[C@@H]3O[C@@H]5CO[C@@H](c6cccs6)O[C@@H]5[C@H](O)[C@@H]3O)[C@H]3COC(=O)[C@H]23)OCO4)cc(OC)c1O
active: [18] 0.657 µM | [15] 0.104 µM | [5] 5.22 µM | [7] 0.261 µM | [8] 0.131 µM | [11] 2.33 µM | [12] 0.585 µM | [17] 1.31 µM

O=C1NC(=O)[C@@H](c2cn3c4c(cccc24)CCC3)[C@H]1c1c[nH]c2ccccc12
inactive: [2]
active: [18] 2.33 µM | [15] 0.928 µM | [5] 2.08 µM | [7] 1.85 µM | [8] 0.827 µM | [9] 1.17 µM | [11] 1.17 µM

COc1ccc(S(=O)(=O)Nc2cccnc2Nc2ccc(O)cc2)cc1
active: [3] 0.187 µM | [14] 0.522 µM | [15] 2.61 µM | [4] 3.29 µM | [16] 1.65 µM | [5] 0.369 µM | [19] 2.33 µM | [7] 1.31 µM | [8] 0.737 µM | [9] 0.465 µM | [11] 0.827 µM | [13] 0.928 µM
inactive: [2] | [10] | [17]

CCCNC(=O)[C@H]1O[C@H]1C(=O)N[C@H](C(=O)N1CCC[C@@H]1C(=O)OC)C(C)CC (stereo not given in full)
active: [2] 18.7 µM | [3] 7.43 µM

c1ccc(CNc2nc(NCc3ccccc3)c3ccccc3n2)cc1
active: [2] 23.5 µM | [3] 18.7 µM

CC(=O)O[C@]1(C(C)=O)CC[C@H]2[C@@H]3C=C(C)C4=CC(=O)CC[C@]4(C)[C@@H]3CC[C@@]21C
inactive: [2]

NS(=O)(=O)OC[C@@H]1C[C@@H](n2ccc3c(N[C@H]4CCc5ccccc54)ncnc32)C[C@H]1O
inactive: [14] | [15] | [4] | [6] | [7] | [8] | [9] | [10] | [11] | [13] | [17]
active: [1] 6.62 µM | [3] 1.87 µM

CC(=O)ON=C1C(c2c(O)[nH]c3cc(Br)ccc23)=Nc2ccccc21
inactive: [1]
active: [3] 2.96 µM | [14] 16.5 µM | [15] 8.27 µM | [4] 18.5 µM | [16] 14.7 µM | [19] 16.5 µM | [7] 16.5 µM | [8] 16.5 µM | [9] 18.5 µM | [17] 13.1 µM

CN(CC(=O)N(Cc1ccc(C2CCCCC2)cc1)c1ccc(C(=O)O)c(O)c1)S(=O)(=O)c1c(F)c(F)c(F)c(F)c1F
active: [3] 23.5 µM | [14] 26.1 µM | [7] 26.1 µM | [8] 26.1 µM | [9] 20.8 µM
inactive: [1] | [4] | [6]

CCOC(=O)N1CCN([N+]([O-])=NOc2ccc([N+](=O)[O-])cc2C#N)CC1
active: [14] 3.69 µM | [18] 2.61 µM | [15] 3.29 µM | [16] 4.65 µM | [5] 2.33 µM | [7] 3.29 µM | [8] 2.33 µM | [12] 18.5 µM
inactive: [2]
